Screen size: about 63,000 compounds; about 1,100 (1.7%) were called active. The full list was thinned out, with actives kept by preference. Results with a measured potency or affinity are listed apart. Values without a mark were called inactive.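 Rule for the calls: active = compounds whose percent cytotoxicity in the single-dose primary screen, scaled between solvent and toxic-drug controls, exceeds 50; inactive = the rest.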

The assay in a line: cytotoxicity in KRAS-transformed pancreatic duct cells, primary screen, cell-based, fluorescence, HTS (AID 431).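 Note: 0% = DMSO solvent wells and 100% = doxorubicin-treated wells.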 The conditions noted are these: HPDE-C7K KRASV12 cells, Alamar Blue viability, 48 h; at 10 µM; stronger effect = higher value.
In the case of `O=C(Nc1ccc(N2CCN(C(=O)c3ccco3)CC2)c(Cl)c1)c1c(F)c(F)c(F)c(F)c1F`, the cytotoxicity is 103% (active). For `CCCc1[nH]nc2c1C(c1ccncc1)C(C#N)=C(N)O2` (stereo not given), the cytotoxicity was -1.2%. As for `COc1ccc(C(=O)Oc2ccc3c(c2)OCO3)cc1OC`, the cytotoxicity is -16.2%. For `CCOC(=O)C1=C(CSc2nc(-c3ccncc3)ccc2C#N)OC(N)=C(C#N)C1c1cccnc1` (stereo not given), the cytotoxicity was 20%. As for `CCOC(=O)Cn1c(C)c(C#N)c2ccccc21`, the cytotoxicity is 8.1%.

In the case of `CCOC(=O)CCc1c(C)n(CC)c2ncnn2c1=O`, the cytotoxicity is 2.5%. For `c1cncc(Nc2nc(-c3cccnc3)cs2)c1`, the cytotoxicity was 15%. In the case of `Cc1cccc(-n2ncc3c(NC4CCCCC4)ncnc32)c1`, the cytotoxicity was 11.8%.

With `CN1CC2(Cc3c1ccc1ccccc31)C(=O)OC(C)(C)OC2=O`, the cytotoxicity is 64.4% (active). In the case of `CNCCCC12CCC(c3ccccc31)c1ccccc12`, the cytotoxicity was 73.1% (active). In the case of `COc1ccc(N2CC(O)=C(c3nc4ccccc4s3)C2=N)c(OC)c1`, the cytotoxicity was 11.5%. In the case of `Cn1c(=O)[nH]c(=O)c2c1nc(N1CCOCC1)n2CC(O)COc1ccccc1` (stereo not given) it was -14.2%; in that of `CCOC(=O)N1CCN(C2=CC(=O)OC23CCCCC3)CC1`, 3.3%.

For `CCCCN(C)S(=O)(=O)c1ccc(C(=O)Nc2nnc(CSC)o2)cc1`, the cytotoxicity is -2%. Consider `CC1Oc2ccccc2N(Cc2ccccc2F)C1=O` (stereo not given), for which the cytotoxicity is 3.3%.

Turning to `Cc1cccc(NC(=O)c2oc3c(c2C)C(=O)CC(C)(C)C3)n1`, the cytotoxicity is -12.7%. Under `CN1CCN(S(=O)C23CC4CC(CC(C4)C2)C3)CC1` (stereo not given) stands -18.9%; under `O=C(COC(=O)c1cccc(S(=O)(=O)N2CCc3ccccc32)c1)NC1CCS(=O)(=O)C1` (stereo not given), 23.6%. Under `CCOC(=O)c1sc2nc(NC(=O)C3CCCCC3)sc2c1C` stands 68.2% (active); under `CCOC(=O)c1sc(NC(=O)c2ccco2)nc1C`, 5.9%; under `c1ccc(-c2ccc(-n3ccnc3)cc2)cc1`, 2.4%. In the case of `O=C(CN1CCN(c2ccccn2)CC1)N1c2ccccc2CCc2ccccc21` it was -4.4%; in that of `Cc1cc(-c2csc(N)n2)c(C)n1CCc1ccccc1`, 99.3% (active); in that of `Cc1c(/C(O)=C2/C(=O)C(=O)N(CCN3CCOCC3)C2c2cccnc2)cnn1-c1ccccc1` (stereo not given), -12.5%. For `O/N=C(/Cc1ccccn1)c1ccccc1`, the cytotoxicity is -1.3%.

The record behind these values is PubChem BioAssay AID431 (Sanford-Burnham Center for Chemical Genomics, 2006).
